# Measurements taken from PubChem BioAssay (NCATS).
# Values joined by “and” are separate entries in the source; they are usually repeats but may differ in a detail not shown here. Identical values can stand only once. Records with an inconclusive call do not appear. A call without a number means that no potency is given here. Active and inactive are the calls of the source. Unless noted, calls follow the shape of the dose curve; as a rule, active = well fitted curve in the direction sought with a large enough effect; inconclusive = small, poorly fitted or top-dose-only effect, or another doubt; inactive = no such curve, though single readings can be large; an effect the other way counts as inactive or inconclusive.
# How the values were obtained:
# [1] = target: RecQ-like DNA helicase BLM (Homo sapiens) (UniProt P54132); test: qHTS Validation Assay for Inhibitors of Bloom's syndrome helicase (BLM) (AID 2364)
# Method in brief: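 50 nM BLM preincubated 15 min at room temperature with compound in pH 8.0 Tris buffer containing 2.5 ug/ml poly(dI-dC); started with 200 nM TAMRA/BHQ-2 forked duplex and 2 mM ATP (final). Unwinding read as TAMRA fluorescence increase, two reads 2 h apart.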
# [2] = target: Rap guanine nucleotide exchange factor 3 (Homo sapiens) (UniProt O95398); test: Confirmatory qHTS for antagonist of cAMP-regulated guanine nucleotide exchange factor 3 (EPAC1) (AID 1645880); also: nearly all actives have a fitted effect of over 55% in size
# Method in brief: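 Released BODIPY-GDP fluoresces less than Rap1-bound BODIPY-GDP; the signal is followed at 480/540 nm at 5-min intervals over 30 min, after 5 min at room temperature. Reactions contain 100 nM EPAC1, 250 nM RAP1B-BODIPY-GDP and 50 uM GDP; results are normalized to ATA and DMSO.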
# [3] = target: Rap guanine nucleotide exchange factor 4 (Homo sapiens) (UniProt Q8WZA2); test: Confirmatory qHTS for agonist of cAMP-regulated guanine nucleotide exchange factor 4 (EPAC2) (AID 1645884);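 also: nucleotide exchange releases bodipy-GDP from Rap1 and this lowers its fluorescence; nearly all actives have a fitted effect of over 65% in size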
# [4] = target: Rap guanine nucleotide exchange factor 4 (Homo sapiens) (UniProt Q8WZA2); test: Confirmatory qHTS for antagonist of cAMP-regulated guanine nucleotide exchange factor 4 (EPAC2) (AID 1645885); also: nearly all actives have a fitted effect of over 25% in size; also: potency is read from the fitted curve at half-maximal effect
# [5] = qHTS Assay for Identification of Small Molecule Antagonists for NFkB Signaling Pathway (AID 895; active = well fitted inhibition curve with a large enough effect in the signal ratio, with a control signal flat, not every such curve was filed as active; the % refers to the signal ratio; also: potency is read from the fitted curve at half-maximal effect)
# Method in brief: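 ME-180 NFkB-bla cells (beta-lactamase under NFkB response element), plated overnight, treated with compound then 10 pM TNF alpha (about EC50) for 5 hrs at 37 C. LiveBLAzer FRET read at 460/530 nm emission, 405 nm excitation.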
# [6] = target: Muscarinic acetylcholine receptor M1 (Rattus norvegicus) (UniProt P08482); test: qHTS Assay for Antagonists of Acetylcholine Muscarinic M1 Receptor: Kinetic Measurement of Intracellular Calcium Response (AID 943); also: nearly all actives have a fitted effect of over 75% in size; also: potency is read from the fitted curve at half-maximal effect;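 as to activity change, negative = inhibition: Fluo-4 calcium signal as peak divided by basal fluorescence over 4 min; series mostly up to about 35 µM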
# Method in brief: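 Antagonism is measured as inhibition of the carbachol-evoked calcium rise in CHO cells transfected with rat M1. Cells are dye-loaded, exposed to compound for 10 min, then stimulated with 100 nM carbachol (EC80).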
# [7] = target: Muscarinic acetylcholine receptor M1 (Rattus norvegicus) (UniProt P08482); test: qHTS Assay for Antagonists of Acetylcholine Muscarinic M1 Receptor: Measurement of IP-One Response (AID 944); also: nearly all actives have a fitted effect of over 75% in size; also: potency is read from the fitted curve at half-maximal effect
# Method in brief: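 Antagonist mode with rat M1 receptor transfected into CHO cells. Compound is added first for 10 min, carbachol at its EC80 follows for 30 min, and lysis reagents then allow TR-FRET detection of accumulated IP1.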
# [8] = Cellular Toxicity (caspase-3) HepG2 (AID 654);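 also: cells exposed to compound for 16 hours before reading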
# Method in brief: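 Caspase 3/7 activation in HepG2 is measured as rising luminescence after a 16 hr treatment at 37 °C. Values are scaled between DMSO basal and 100 uM tamoxifen, and AC50 is fitted with the Hill equation.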
# [9] = target: Retinoic acid receptor RXR-alpha (Homo sapiens) (UniProt P19793); test: qHTS assay for small molecule agonists of retinoid X receptor alpha signaling (AID 588544; calls by dose curve)
# [10] = qHTS Assay for Identification of Small Molecule Agonists for Thrombopoietin (TPO) Signaling Pathway (AID 917)
# Method in brief: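 Quantitative HTS for pathway activators: compounds were pin-transferred onto IL-3-starved Ba/F3 cells expressing human TPO receptor, TPO was added at its EC50 (26 pM final), and after 24 hrs at 37 C reporter luciferase was measured.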
# [11] = Cell Viability - Jurkat (AID 426;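 active = dose-dependent loss of cell ATP signal giving a full or clear fitted curve, ranked by lower potency value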;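 also: potency is read from the fitted curve at half-maximal effect; cells exposed to compound for 40 hours at 37 °C before ATP read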); conditions: qHTS
# Method in brief: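 Cells of the human T-cell leukemia line Jurkat (E6-1) are seeded at 5000 per well, treated with compound across a concentration range for 40 hours at 37 °C, then lysed with CellTiter-Glo; luminescence reports ATP.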
# [12] = Cell Viability - LYMP2-004 (AID 966);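 also: cells exposed to compound for 24 h; nearly all actives have a fitted effect of over 65% in size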; also: potency is read from the fitted curve at half-maximal effect
# Method in brief: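 qHTS cytotoxicity: human lymphoblastoid line, 24 hr compound treatment, 37 C, complete medium. Viability read as cellular ATP via luciferase luminescence; tetraoctylammonium bromide served as positive control.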
# [13] = Cell Viability - LYMP2-021 (AID 974);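 also: compound exposure lasts 24 hours at 37 °C; nearly all actives have a fitted effect of over 55% in size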
# Method in brief: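 Loss of cellular ATP, measured with a luciferase-based CellTiter-Glo readout, serves as the toxicity signal in human lymphoblastoid cells treated for 24 hours at 37 C. Potency is reported as AC50 from a standard Hill model.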
# [14] = target: Estrogen receptor (Homo sapiens) (UniProt P03372); test: qHTS assay for small molecule agonists of estrogen receptor alpha signaling (AID 588514; calls by dose curve; also: nearly all actives have a fitted effect of over 70% in size; also: potency is read from the fitted curve at half-maximal effect)
# Method in brief: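 Efficacy is expressed against 20 nM 17-beta-estradiol (100%) and DMSO basal (0%); EC50 from Hill equation. Assay: beta-lactamase reporter in ER-alpha-UAS-bla HEK 293 cells, 18 h compound incubation, CCF4 detection.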
# [15] = target: Glucocorticoid receptor (Homo sapiens) (UniProt P04150); test: qHTS assay for small molecule agonists of glucocorticoid receptor signaling (AID 588532; active = well fitted curve in the direction sought with a large enough effect in the signal ratio, with a control signal flat; the % refers to the signal ratio); conditions: HeLa MMTV-bla, beta-lactamase ratio, agonist, 18 h; stronger effect = higher value; percent of dexamethasone control, DMSO zero
# Method in brief: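 Cells were plated and rested 3-5 h at 37 C, compounds were added in titration and incubated 18 h, then CCF4 substrate was loaded for 2 h at RT before reading blue/green fluorescence. EC50 came from Hill-equation fitting.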
# [16] = target: Bile acid receptor (Homo sapiens) (UniProt Q96RI1); test: qHTS assay for small molecule antagonists of farnesoid X receptor signaling (AID 588526; calls by dose curve)
# Method in brief: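 Antagonist mode: titrated compounds tested against chenodeoxycholic acid stimulation (normalized to 50 uM CDCA and DMSO) in GeneBLAzer HEK293T cells for 16 h. Beta-lactamase read by CCF4 fluorescence; IC50 from Hill fits.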
# [17] = target: Bile acid receptor (Homo sapiens) (UniProt Q96RI1); test: qHTS assay for small molecule agonists of farnesoid X receptor signaling (AID 588527; calls by dose curve; also: series mostly up to about 77 µM); conditions: HEK293T FXR-UAS-bla, beta-lactamase ratio, 16 h; stronger effect = higher value
# Method in brief: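 FXR-UAS-bla HEK293T cells (10% dialyzed FBS) preincubated 5-7 h at 37 C, then compounds at up to 92 uM for 16 h at 37 C. CCF4 beta-lactamase read-out after 2 h RT. Normalized to chenodeoxycholic acid (100 uM) and DMSO; Hill fit gave EC50 and efficacy.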
# [18] = qHTS assay for small molecule antagonists of peroxisome proliferator-activated receptor delta signaling (AID 588535; active = well fitted inhibition curve with a large enough effect in the signal ratio, with a control signal flat, not every such curve was filed as active; the % refers to the signal ratio;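 as to max response: cells co-treated with a PPAR-delta agonist as stimulator during compound exposure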); conditions: HEK293T PPARd-UAS-bla, beta-lactamase FRET ratio, 18 h; 460 nm channel
# Method in brief: (§1)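 Fluorescence from CCF4-loaded GeneBLAzer PPAR-delta-UAS-bla HEK293T cells (2 hrs RT loading) quantified reporter inhibition after an 18 hr, 37 C compound exposure across a titration.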
# [19] = target: Peroxisome proliferator-activated receptor delta (Homo sapiens) (UniProt Q03181); test: as above
# Method in brief: as §1
# [20] = Cellular Toxicity (caspase-3) NIH 3T3 (AID 666);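 also: caspase signal read after 16 h compound exposure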
# Method in brief: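 Cells were plated at 1000 per well and incubated 5 hr at 37°C, then compound was added for 16 hr. Caspase-Glo 3/7 reagent followed for 20 min at room temperature before luminescence was read.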
# Sequence of Muscarinic acetylcholine receptor M1 (Rattus norvegicus) (P08482 whole entry, looked up): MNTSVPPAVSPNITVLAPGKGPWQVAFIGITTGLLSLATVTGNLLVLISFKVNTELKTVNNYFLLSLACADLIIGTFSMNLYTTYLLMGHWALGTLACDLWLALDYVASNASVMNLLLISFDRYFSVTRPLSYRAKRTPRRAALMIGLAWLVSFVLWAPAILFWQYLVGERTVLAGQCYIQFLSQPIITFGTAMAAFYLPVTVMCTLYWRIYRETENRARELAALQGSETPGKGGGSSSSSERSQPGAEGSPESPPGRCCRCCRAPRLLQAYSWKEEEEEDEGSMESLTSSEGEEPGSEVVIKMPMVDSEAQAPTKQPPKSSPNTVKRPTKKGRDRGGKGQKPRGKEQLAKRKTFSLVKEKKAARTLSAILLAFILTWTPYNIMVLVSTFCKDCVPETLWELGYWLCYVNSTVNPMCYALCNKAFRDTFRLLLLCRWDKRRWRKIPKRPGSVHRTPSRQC
# Sequence of Bile acid receptor (Homo sapiens) (Q96RI1 whole entry, looked up): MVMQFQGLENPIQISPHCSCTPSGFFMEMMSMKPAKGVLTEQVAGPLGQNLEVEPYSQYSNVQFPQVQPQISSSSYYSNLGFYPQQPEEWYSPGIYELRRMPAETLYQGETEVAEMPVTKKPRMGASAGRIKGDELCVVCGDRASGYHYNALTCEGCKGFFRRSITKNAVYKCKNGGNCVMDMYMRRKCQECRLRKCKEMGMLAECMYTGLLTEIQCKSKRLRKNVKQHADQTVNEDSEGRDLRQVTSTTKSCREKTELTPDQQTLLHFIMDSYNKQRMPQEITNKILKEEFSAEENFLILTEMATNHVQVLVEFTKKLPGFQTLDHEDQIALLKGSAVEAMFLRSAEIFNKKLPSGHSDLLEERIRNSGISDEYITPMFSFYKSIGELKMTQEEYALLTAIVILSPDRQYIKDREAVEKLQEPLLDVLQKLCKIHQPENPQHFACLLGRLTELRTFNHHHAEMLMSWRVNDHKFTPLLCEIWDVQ
# Sequence of RecQ-like DNA helicase BLM (Homo sapiens) (P54132 whole entry, looked up): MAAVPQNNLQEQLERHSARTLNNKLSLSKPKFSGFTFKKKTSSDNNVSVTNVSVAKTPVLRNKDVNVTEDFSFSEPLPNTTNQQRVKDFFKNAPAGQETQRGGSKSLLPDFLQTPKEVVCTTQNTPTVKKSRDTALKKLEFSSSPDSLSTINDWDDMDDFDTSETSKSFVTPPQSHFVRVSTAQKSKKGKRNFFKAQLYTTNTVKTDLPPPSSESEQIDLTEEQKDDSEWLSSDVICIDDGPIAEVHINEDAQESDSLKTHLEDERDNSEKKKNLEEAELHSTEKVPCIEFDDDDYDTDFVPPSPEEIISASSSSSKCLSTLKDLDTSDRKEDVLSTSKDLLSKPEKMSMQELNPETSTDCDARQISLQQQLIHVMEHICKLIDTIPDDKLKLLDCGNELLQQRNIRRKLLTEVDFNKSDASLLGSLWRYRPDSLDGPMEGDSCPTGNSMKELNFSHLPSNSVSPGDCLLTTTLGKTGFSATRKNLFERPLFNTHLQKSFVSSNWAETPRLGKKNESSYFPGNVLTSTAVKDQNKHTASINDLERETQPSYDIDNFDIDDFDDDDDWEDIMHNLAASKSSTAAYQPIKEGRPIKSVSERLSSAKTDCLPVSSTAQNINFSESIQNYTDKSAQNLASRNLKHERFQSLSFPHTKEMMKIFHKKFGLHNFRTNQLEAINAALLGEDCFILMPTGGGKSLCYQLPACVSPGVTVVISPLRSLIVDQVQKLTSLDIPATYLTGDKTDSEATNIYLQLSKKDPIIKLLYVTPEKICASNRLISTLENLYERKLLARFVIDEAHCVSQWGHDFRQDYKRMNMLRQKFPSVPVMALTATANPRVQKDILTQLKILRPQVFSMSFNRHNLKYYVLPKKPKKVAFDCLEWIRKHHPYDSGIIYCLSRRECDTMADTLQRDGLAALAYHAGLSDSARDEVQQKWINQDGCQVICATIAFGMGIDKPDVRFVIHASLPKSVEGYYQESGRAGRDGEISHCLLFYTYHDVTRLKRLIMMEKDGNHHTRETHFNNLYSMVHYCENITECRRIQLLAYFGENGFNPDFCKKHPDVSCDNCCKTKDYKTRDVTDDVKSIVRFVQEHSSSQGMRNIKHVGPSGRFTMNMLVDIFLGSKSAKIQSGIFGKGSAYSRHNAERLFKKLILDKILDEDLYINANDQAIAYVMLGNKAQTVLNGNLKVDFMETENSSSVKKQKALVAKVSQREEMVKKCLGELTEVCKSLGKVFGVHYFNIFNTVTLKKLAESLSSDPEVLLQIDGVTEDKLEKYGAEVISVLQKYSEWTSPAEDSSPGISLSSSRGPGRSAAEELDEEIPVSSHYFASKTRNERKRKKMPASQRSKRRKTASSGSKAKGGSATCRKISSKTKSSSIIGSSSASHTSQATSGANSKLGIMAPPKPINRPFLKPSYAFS
# Sequence of Estrogen receptor (Homo sapiens) (P03372 whole entry, looked up): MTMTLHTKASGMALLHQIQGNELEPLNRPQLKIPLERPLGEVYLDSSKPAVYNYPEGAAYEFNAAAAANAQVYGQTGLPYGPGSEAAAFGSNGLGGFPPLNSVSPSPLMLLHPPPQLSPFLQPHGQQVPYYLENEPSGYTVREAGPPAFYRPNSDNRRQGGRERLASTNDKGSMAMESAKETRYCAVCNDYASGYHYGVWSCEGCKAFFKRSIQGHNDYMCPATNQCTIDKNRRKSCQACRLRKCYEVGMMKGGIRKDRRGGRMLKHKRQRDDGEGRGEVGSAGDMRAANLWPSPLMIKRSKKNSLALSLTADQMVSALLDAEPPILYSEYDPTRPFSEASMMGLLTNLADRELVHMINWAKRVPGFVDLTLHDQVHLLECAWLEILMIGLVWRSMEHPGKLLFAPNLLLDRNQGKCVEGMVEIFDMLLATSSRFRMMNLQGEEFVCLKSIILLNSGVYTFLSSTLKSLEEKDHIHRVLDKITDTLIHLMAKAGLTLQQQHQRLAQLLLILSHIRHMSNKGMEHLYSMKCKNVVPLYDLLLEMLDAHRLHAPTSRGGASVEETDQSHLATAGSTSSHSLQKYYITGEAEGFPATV
# Sequence of Rap guanine nucleotide exchange factor 3 (Homo sapiens) (O95398 whole entry, looked up): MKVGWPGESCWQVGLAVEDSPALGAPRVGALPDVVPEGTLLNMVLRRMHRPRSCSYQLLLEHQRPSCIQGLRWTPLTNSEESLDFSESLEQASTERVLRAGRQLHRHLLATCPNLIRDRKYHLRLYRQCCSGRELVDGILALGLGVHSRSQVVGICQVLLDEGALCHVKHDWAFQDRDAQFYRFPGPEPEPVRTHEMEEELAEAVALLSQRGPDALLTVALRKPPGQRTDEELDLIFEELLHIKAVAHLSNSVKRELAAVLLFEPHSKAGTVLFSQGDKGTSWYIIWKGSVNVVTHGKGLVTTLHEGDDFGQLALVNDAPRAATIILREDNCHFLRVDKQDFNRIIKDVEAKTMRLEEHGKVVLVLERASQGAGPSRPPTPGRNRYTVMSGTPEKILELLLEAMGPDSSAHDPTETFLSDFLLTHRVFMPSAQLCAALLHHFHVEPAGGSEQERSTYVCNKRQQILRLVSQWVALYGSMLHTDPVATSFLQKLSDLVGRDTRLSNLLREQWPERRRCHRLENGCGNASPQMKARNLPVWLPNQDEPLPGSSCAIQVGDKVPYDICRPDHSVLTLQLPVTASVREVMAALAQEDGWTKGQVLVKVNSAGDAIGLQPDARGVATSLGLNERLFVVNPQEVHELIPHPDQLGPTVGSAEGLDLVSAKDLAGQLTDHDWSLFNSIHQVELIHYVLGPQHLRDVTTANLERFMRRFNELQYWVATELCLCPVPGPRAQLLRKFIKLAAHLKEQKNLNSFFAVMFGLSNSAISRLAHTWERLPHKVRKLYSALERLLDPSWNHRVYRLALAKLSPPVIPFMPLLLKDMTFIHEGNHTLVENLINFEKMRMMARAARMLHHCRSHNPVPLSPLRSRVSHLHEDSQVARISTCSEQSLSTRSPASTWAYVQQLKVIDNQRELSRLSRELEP
# Sequence of Peroxisome proliferator-activated receptor delta (Homo sapiens) (Q03181 whole entry, looked up): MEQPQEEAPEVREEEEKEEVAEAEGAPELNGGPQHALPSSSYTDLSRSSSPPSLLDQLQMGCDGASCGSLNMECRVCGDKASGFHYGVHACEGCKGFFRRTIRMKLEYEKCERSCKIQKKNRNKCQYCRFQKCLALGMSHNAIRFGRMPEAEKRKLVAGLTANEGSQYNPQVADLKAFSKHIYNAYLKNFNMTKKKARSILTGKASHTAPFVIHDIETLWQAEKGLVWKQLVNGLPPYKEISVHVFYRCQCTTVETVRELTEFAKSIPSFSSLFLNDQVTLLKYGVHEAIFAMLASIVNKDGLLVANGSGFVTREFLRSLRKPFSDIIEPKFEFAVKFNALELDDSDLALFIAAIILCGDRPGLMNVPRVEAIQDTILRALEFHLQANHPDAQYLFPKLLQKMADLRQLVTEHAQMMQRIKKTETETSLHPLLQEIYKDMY
# Sequence of Retinoic acid receptor RXR-alpha (Homo sapiens) (P19793 whole entry, looked up): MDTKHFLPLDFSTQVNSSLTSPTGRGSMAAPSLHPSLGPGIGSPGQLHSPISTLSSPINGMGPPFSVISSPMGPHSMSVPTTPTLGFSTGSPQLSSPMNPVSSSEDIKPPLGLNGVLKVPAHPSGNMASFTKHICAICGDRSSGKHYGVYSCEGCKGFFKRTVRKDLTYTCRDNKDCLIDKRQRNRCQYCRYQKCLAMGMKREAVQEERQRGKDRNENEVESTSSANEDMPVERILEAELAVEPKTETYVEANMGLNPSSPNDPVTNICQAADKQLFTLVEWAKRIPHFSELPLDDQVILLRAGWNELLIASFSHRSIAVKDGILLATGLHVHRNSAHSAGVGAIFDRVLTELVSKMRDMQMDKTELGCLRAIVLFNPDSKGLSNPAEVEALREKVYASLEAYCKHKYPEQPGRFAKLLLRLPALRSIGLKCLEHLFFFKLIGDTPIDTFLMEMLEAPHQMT
compound,measurement,setting,value
C[C@]12CC[C@H](O)CC1=CCC1C2CC[C@]2(C)C(=O)CC[C@@H]12 (some centres undefined),outcome,[1],inactive
O=C1c2ccccc2-c2cccc3cccc1c23,Potency,[2],inactive
same,Potency,[3],inactive
same,Potency,[4],inactive
O=C(OC1CCN(CCCl)CC1)C(c1ccccc1)c1ccccc1,Potency,[5],2.51 µM (active)
same,Potency,[6],0.112 µM (active)
same,Potency,[7],0.562 µM (active)
same,Potency,[2],inactive
same,activation,[3],"6.37% [at 17.1 µM, percent relative to cAMP agonist control] (inactive)"
same,"activity change, negative = inhibition",[4],-6.11% [at 12.7 µM] (inactive)
COc1cc2c(cc1-c1cc3cc4ccoc4cc3oc1=O)OCO2,Potency,[3],inactive
same,Potency,[4],0.987 µM (active)
C[N+]1(C)C2CC(OC(=O)C(CO)c3ccccc3)CC1C1OC12 (centres undefined),outcome,[1],inactive
CC(=O)OC1CC2C(C)(C)C(=O)C=C[C@]2(C)C2CC[C@]3(C)C(=CC(=O)OC3c3ccoc3)[C@]12C (some centres undefined),Potency,[2],inactive
same,Potency,[3],inactive
C#CCN(C)C(C)Cc1ccccc1 (centres undefined),outcome,[1],inactive
CC1=NCCc2c1[nH]c1cc(O)ccc21,Potency,[2],inactive
same,Potency,[4],inactive
CCCN1CCc2cccc3c2C1Cc1ccc(O)c(O)c1-3 (centres undefined),outcome,[1],inactive
O=C1C=CC(=O)c2c(O)cccc21,Potency,[3],inactive
same,Potency,[4],inactive
c1ccc(N=Nc2ccccc2)cc1,outcome,[8],inactive
same,Potency,[9],inactive
COc1cc(C=C(C#N)C#N)cc(O)c1O,outcome,[10],inactive
same,Potency,[6],inactive
C=CCN1CC[C@@]2(C)c3cc(O)ccc3CC1[C@@H]2C,outcome,[1],inactive
CCNc1nc(Cl)nc(NC(C)C)n1,Potency,[11],> 92 µM (inactive)
same,Potency,[12],inactive
same,Potency,[13],inactive
same,Potency,[14],inactive
same,activation,[15],-2.38% (inactive) and -6.25% (inactive)
C=CCc1ccc2c(c1)OCO2,Potency,[13],inactive
same,Potency,[9],inactive
COC(=O)NC(=S)Nc1ccccc1NC(=S)NC(=O)OC,Potency,[13],inactive
same,Potency,[14],inactive
same,outcome,[16],inactive
same,activation,[17],1.1% (inactive) and -0.86% (inactive)
same,max response,[18],-30.4% and 40.5%
same,Potency,[19],inactive
O=S1OCC2C(CO1)C1(Cl)C(Cl)=C(Cl)C2(Cl)C1(Cl)Cl (centres undefined),Potency,[14],1.41 µM (active)
same,activation,[17],2.02% (inactive)
NCC#Cc1ccccc1,Potency,[7],inactive
O=C(O)COc1ccc(Cl)cc1Cl,outcome,[8],inactive
same,outcome,[20],inactive
same,Potency,[9],inactive
CCCN(CCC)C(=O)Cc1c(-c2ccc(Cl)cc2)nc2c(Cl)cc(Cl)cn12,Potency,[5],inactive
same,outcome,[10],inactive
same,Potency,[6],inactive
same,Potency,[7],inactive
C=CCc1ccc(OC)cc1,Potency,[11],> 92 µM (inactive)
same,outcome,[8],inactive
same,Potency,[13],inactive
same,max response,[18],-9.08%
same,Potency,[19],inactive
same,Potency,[9],inactive
CCOCN(C(=O)CCl)c1c(C)cccc1CC,Potency,[11],32 µM (active)
same,outcome,[20],inactive
ClC(Cl)=C(c1ccc(Cl)cc1)c1ccc(Cl)cc1,outcome,[20],inactive
same,Potency,[12],inactive
same,Potency,[13],inactive
same,Potency,[14],inactive
same,outcome,[16],inactive
same,activation,[17],-9.46% (inactive)
same,activation,[15],4.56% (inactive) and 6.94% (inactive) and 2.36% (inactive)
same,max response,[18],6.36% and 34.1%
same,Potency,[19],inactive
COP(=S)(OC)Oc1ccc([N+](=O)[O-])cc1,Potency,[11],> 92 µM (inactive)
same,Potency,[14],inactive
same,outcome,[16],inactive
same,activation,[17],0.0258% (inactive) and 2.38% (inactive)
same,max response,[18],-15.9%
same,Potency,[19],inactive
ClC1=C(Cl)C2(Cl)C3C(Cl)C=CC3C1(Cl)C2(Cl)Cl (centres undefined),outcome,[8],inactive
same,max response,[18],-19.5%
same,Potency,[19],inactive
CCc1cccc(CC)c1N(COC)C(=O)CCl,outcome,[20],inactive
same,outcome,[16],inactive
same,activation,[17],-2.1% (inactive)
same,activation,[15],0.967% (inactive) and -3.2% (inactive)
ClC1=C(Cl)C2(Cl)C3C4CC(C5OC45)C3C1(Cl)C2(Cl)Cl (centres undefined),outcome,[8],inactive
same,Potency,[12],20 µM (active)
C/C=C/c1ccc2c(c1)OCO2,Potency,[11],> 92 µM (inactive)
same,outcome,[20],inactive
same,Potency,[12],inactive
same,Potency,[9],inactive
CNC(=O)O/N=C/C(C)(C)SC,Potency,[12],inactive
same,Potency,[14],inactive
same,outcome,[16],inactive
same,activation,[17],1.35% (inactive) and 5.69% (inactive) and 1.03% (inactive)
same,max response,[18],-48.7% and -22%
same,Potency,[9],inactive
C[C@]12CC[C@H](O)C[C@@H]1CC[C@H]1[C@H]2CC[C@]2(C)C(=O)CC[C@@H]12,outcome,[10],inactive
C[N+]1(C)[C@@H]2CC[C@H]1CC(OC(=O)[C@@H](CO)c1ccccc1)C2 (some centres undefined),outcome,[10],inactive
CC[C@@]1(c2ccc(N)cc2)CCC(=O)NC1=O,outcome,[10],inactive
COc1ccc2c(c1OC)C(=O)O[C@H]2[C@H]1c2cc3c(cc2CCN1C)OCO3,Potency,[7],inactive
COc1ccc(OC)c([C@H](O)[C@H](C)N)c1,Potency,[5],inactive
same,outcome,[10],inactive
same,Potency,[6],inactive
same,Potency,[7],inactive
